For ten molecules, growth inhibition results are on record in PubChem BioAssay (NCI).

Compounds without any hit were thinned out: in the full panel of roughly 79,000, 15% have a hit. Unmarked numbers belong to inactive results. Calls of active or inactive are those of the source. Rule as the data show it: active = growth inhibition above about 70%; inactive = the rest.

Assay [1] is described as follows: NCI Yeast Anticancer Drug Screen. Data for the rad50 strain (AID 155).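 Also: 0% = growth of vehicle-only cultures of the same strain.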 The settings on record: S. cerevisiae rad50 strain growth inhibition, stronger effect = higher value. Summed up: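 A DNA repair-deficient yeast mutant serves as the test organism; compound-induced growth inhibition is calculated against vehicle-treated cells.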
Assay [2] is described as follows: NCI Yeast Anticancer Drug Screen. Data for the mec2-1 strain (AID 157). As to conditions: S. cerevisiae mec2-1 strain, stronger effect = higher value. Summed up:
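Yeast mec2-1 mutant treated with compound. Readout: growth inhibition vs vehicle controls.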

A short description of assay [3]: NCI Yeast Anticancer Drug Screen. Data for the sgs1 mgt1 strain (AID 161).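 Also: 0% = growth of cultures given vehicle only.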 As to conditions: S. cerevisiae sgs1 mgt1 strain, stronger effect = higher value. Summed up: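 Inhibition of yeast growth, normalised to vehicle-treated controls, is reported for a strain bearing genetic alterations in DNA damage repair.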
Assay [4] can be described thus: NCI Yeast Anticancer Drug Screen. Data for the cln2 rad14 strain (AID 165).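 Also: 0% = growth equal to vehicle treated cultures.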 As to conditions: S. cerevisiae cln2 rad14 strain, stronger effect = higher value. Summed up: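 cln2 rad14 yeast strain; compound exposure; growth inhibition read vs vehicle controls.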
The nature of assay [5]: NCI Yeast Anticancer Drug Screen. Data for the bub3 strain (AID 167). The settings on record: S. cerevisiae bub3 mutant strain, stronger effect = higher value. Summed up: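 Inhibition values come from growth of compound-treated mutant yeast normalised to vehicle-treated controls.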
Assay [6] in a line: NCI Yeast Anticancer Drug Screen. Data for the mlh1 rad18 strain (AID 175). As to conditions: S. cerevisiae mlh1 rad18 strain growth inhibition, stronger effect = higher value. The procedure, abridged:
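Yeast w/ defined DNA-repair lesions; compound exposure; growth vs vehicle controls → % inhibition.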

The mark [7] stands for this setting: at 5.0 µM (retest, dose inferred, filed as 0.5).
The mark [8] stands for this setting: at 50.0 µM (retest, dose inferred, filed as 5.0).

With `Fc1ccc(NC(=S)SCc2ccccc2)cc1`, the growth inhibition was 4% in assay [1] (setting [7]); 16% in assay [1] (setting [8]); 68.3% in assay [1] (at 50.0 µM); -2% in assay [2] (setting [7]); 18% in assay [2] (setting [8]); 53.6% in assay [2] (at 50.0 µM). Further, the growth inhibition in assay [3] (setting [7]) was 2%; in assay [3] (setting [8]), 19%; in assay [3] (at 50.0 µM) it was 76.8% (active); in assay [4] (setting [7]) it was -7%; in assay [4] (setting [8]), 1%; in assay [4] (at 50.0 µM) it was 28.9%. Further, the growth inhibition in assay [5] (setting [7]) was -4%; in assay [5] (setting [8]), 34%; in assay [5] (at 50.0 µM), 45.5%; in assay [6] (setting [7]), 0%; in assay [6] (setting [8]), 15%; in assay [6] (at 50.0 µM), 78.2% (active).

For `COc1ccc(CNc2nc3cc(C(F)(F)F)ccc3nc2C)cc1OC`, the growth inhibition is -9% in assay [1] (setting [7]); 22% in assay [1] (setting [8]); 87.8% (active) in assay [1] (at 50.0 µM); -34% in assay [2] (setting [7]); 39% in assay [2] (setting [8]); 91.3% (active) in assay [2] (at 50.0 µM). Also, the growth inhibition is 6% in assay [3] (setting [7]); 38% in assay [3] (setting [8]); 91.4% (active) in assay [3] (at 50.0 µM); 11% in assay [4] (setting [7]); 74% (active) in assay [4] (setting [8]); 92.7% (active) in assay [4] (at 50.0 µM). Further, the growth inhibition was -30% in assay [5] (setting [7]); 18% in assay [5] (setting [8]); 89.7% (active) in assay [5] (at 50.0 µM); -19% in assay [6] (setting [7]); 18% in assay [6] (setting [8]); 89.2% (active) in assay [6] (at 50.0 µM).

As for `CCOC(=O)C(C=O)(C=O)c1ccccc1`, the growth inhibition in assay [1] (setting [7]) was 6%; in assay [1] (setting [8]) it was 42%; in assay [1] (at 50.0 µM), 71.5% (active); in assay [2] (setting [7]), 4%; in assay [2] (setting [8]), 19%; in assay [2] (at 50.0 µM), 8.5%. For the same molecule, the growth inhibition was 7% in assay [3] (setting [7]); 18% in assay [3] (setting [8]); 61% in assay [3] (at 50.0 µM); 4% in assay [4] (setting [7]); 24% in assay [4] (setting [8]); 43.2% in assay [4] (at 50.0 µM). In addition, the growth inhibition in assay [5] (setting [7]) was -3%; in assay [5] (setting [8]), 14%; in assay [5] (at 50.0 µM), -36.4%; in assay [6] (setting [7]), -1%; in assay [6] (setting [8]), 32%; in assay [6] (at 50.0 µM), 44.5%.

Turning to `CC(=O)c1cccc([N+](=O)[O-])c1`, the growth inhibition in assay [1] (setting [7]) is -2%; in assay [1] (setting [8]), 5%; in assay [1] (at 50.0 µM), 27.4%; in assay [2] (setting [7]), -2%; in assay [2] (setting [8]), 2%; in assay [2] (at 50.0 µM) it was -9.25%. Further, the growth inhibition in assay [3] (setting [7]) is -1%; in assay [3] (setting [8]) it was 2%; in assay [3] (at 50.0 µM), 24.4%; in assay [4] (setting [7]) it was -1%; in assay [4] (setting [8]) it was -2%; in assay [4] (at 50.0 µM), 44.9%. Moreover, the growth inhibition in assay [5] (setting [7]) was 1%; in assay [5] (setting [8]), 7%; in assay [5] (at 50.0 µM), 9.25%; in assay [6] (setting [7]), -3%; in assay [6] (setting [8]), 3%; in assay [6] (at 50.0 µM), 9%.

For the molecule `CC(=O)OCc1ccc2c(c1)C(O)NC(=O)O2` (stereo not given), the growth inhibition in assay [1] (setting [7]) was 8%; in assay [1] (setting [8]), 45%; in assay [1] (at 50.0 µM), 36%; in assay [2] (setting [7]), 2%; in assay [2] (setting [8]) it was 13%; in assay [2] (at 50.0 µM) it was 21.9%. For the same molecule, the growth inhibition is 13% in assay [3] (setting [7]); 69% in assay [3] (setting [8]); 51.8% in assay [3] (at 50.0 µM); -5% in assay [4] (setting [7]); 18% in assay [4] (setting [8]); 16.2% in assay [4] (at 50.0 µM). The growth inhibition in assay [5] (setting [7]) was 0%; in assay [5] (setting [8]), -7%; in assay [5] (at 50.0 µM), -23.1%; in assay [6] (setting [7]), 43%; in assay [6] (setting [8]), 88% (active); in assay [6] (at 50.0 µM) it was 55.6%.

With `CCN(CC)CC(O)c1ccc2cc(Cl)c3ccccc3c2c1` (stereo not given), the growth inhibition in assay [1] (setting [7]) is 15%; in assay [1] (setting [8]), 99% (active); in assay [1] (at 50.0 µM), 99.5% (active); in assay [2] (setting [7]), 4%; in assay [2] (setting [8]), 99% (active); in assay [2] (at 50.0 µM), 99.5% (active). Besides, the growth inhibition in assay [3] (setting [7]) is 25%; in assay [3] (setting [8]), 99% (active); in assay [3] (at 50.0 µM), 99.6% (active); in assay [4] (setting [7]), 8%; in assay [4] (setting [8]), 99% (active); in assay [4] (at 50.0 µM), 99.3% (active). Moreover, the growth inhibition in assay [5] (setting [7]) is 16%; in assay [5] (setting [8]) it was 98% (active); in assay [5] (at 50.0 µM), 99.5% (active); in assay [6] (setting [7]), 29%; in assay [6] (setting [8]) it was 99% (active); in assay [6] (at 50.0 µM) it was 99.6% (active).

With `CC(CC(C#CCN(C)C)N(C)C)CC(C)(C)C` (stereo not given), the growth inhibition in assay [1] (setting [7]) was 22%; in assay [1] (setting [8]), -9%; in assay [1] (at 50.0 µM), -5.3%; in assay [2] (setting [7]) it was 1%; in assay [2] (setting [8]) it was -10%; in assay [2] (at 50.0 µM) it was 15.6%. Moreover, the growth inhibition in assay [3] (setting [7]) is 3%; in assay [3] (setting [8]), 5%; in assay [3] (at 50.0 µM) it was 13.3%; in assay [4] (setting [7]) it was 1%; in assay [4] (setting [8]), 24%; in assay [4] (at 50.0 µM), -7.5%. Besides, the growth inhibition in assay [5] (setting [7]) is 7%; in assay [5] (setting [8]), 14%; in assay [5] (at 50.0 µM), 41.1%; in assay [6] (setting [7]), 6%; in assay [6] (setting [8]) it was -5%; in assay [6] (at 50.0 µM) it was 38.6%.

In the case of `CC/C(=C(\CC)c1ccc(O)c(CN(CC)CC)c1)c1ccc(OC)cc1`, the growth inhibition in assay [1] (setting [7]) is -1%; in assay [1] (setting [8]), 68%; in assay [1] (at 50.0 µM) it was 99.4% (active); in assay [2] (setting [7]), 15%; in assay [2] (setting [8]), 62%; in assay [2] (at 50.0 µM), 99.7% (active). Further, the growth inhibition in assay [3] (setting [7]) is -31%; in assay [3] (setting [8]), 92% (active); in assay [3] (at 50.0 µM) it was 99.6% (active); in assay [4] (setting [7]) it was -1%; in assay [4] (setting [8]), 80% (active); in assay [4] (at 50.0 µM), 99.5% (active). Further, the growth inhibition was 0% in assay [5] (setting [7]); 65% in assay [5] (setting [8]); 99.4% (active) in assay [5] (at 50.0 µM); 5% in assay [6] (setting [7]); 99% (active) in assay [6] (setting [8]); 99.5% (active) in assay [6] (at 50.0 µM).

Turning to `CCCCCCCCCC[N+](C)(C)CCC[N+](C)(C)CCCCCCCCCC`, the growth inhibition is 42% in assay [1] (setting [7]); 93% (active) in assay [1] (setting [8]); 89.5% (active) in assay [1] (at 50.0 µM); 20% in assay [2] (setting [7]); 88% (active) in assay [2] (setting [8]); 91.2% (active) in assay [2] (at 50.0 µM). In addition, the growth inhibition is 37% in assay [3] (setting [7]); 98% (active) in assay [3] (setting [8]); 88.3% (active) in assay [3] (at 50.0 µM); 32% in assay [4] (setting [7]); 88% (active) in assay [4] (setting [8]); 78.2% (active) in assay [4] (at 50.0 µM). The growth inhibition is 31% in assay [5] (setting [7]); 95% (active) in assay [5] (setting [8]); 62.6% in assay [5] (at 50.0 µM); 31% in assay [6] (setting [7]); 89% (active) in assay [6] (setting [8]); 61.8% in assay [6] (at 50.0 µM).

Take `Cc1ccc(C2(c3ccc(F)cc3)OC(=O)c3ccccc32)c(O)c1` (stereo not given): the growth inhibition was 11% in assay [1] (setting [7]); 99% (active) in assay [1] (setting [8]); 86.2% (active) in assay [1] (at 50.0 µM); 13% in assay [2] (setting [7]); 99% (active) in assay [2] (setting [8]); 88.7% (active) in assay [2] (at 50.0 µM). Moreover, the growth inhibition in assay [3] (setting [7]) was -14%; in assay [3] (setting [8]), 99% (active); in assay [3] (at 50.0 µM), 97% (active); in assay [4] (setting [7]), 3%; in assay [4] (setting [8]), 99% (active); in assay [4] (at 50.0 µM), 93.8% (active). Moreover, the growth inhibition in assay [5] (setting [7]) is 11%; in assay [5] (setting [8]), 99% (active); in assay [5] (at 50.0 µM), 98.8% (active); in assay [6] (setting [7]), 27%; in assay [6] (setting [8]), 99% (active); in assay [6] (at 50.0 µM) it was 96.3% (active).
